40 molecules from PubChem BioAssay (Tox21) can be followed below.

“And” between values parts separate entries of the source, which are not always exact repeats. Equal entries are not always repeated. A number with no mark means an inactive call. Entries that show only a call come without a potency. The source made the active and inactive calls. Calls follow the shape of the dose curve; as a rule, active = well fitted curve in the direction sought with a large enough effect in the repeat runs; inconclusive = weak or mixed curves; inactive = flat fitted curve, though single readings scatter.
Potency is read from the fitted curve at half-maximal effect; tags tell the direction and shape of the fitted curve or compound fluorescence and quenching.

The nature of the assay: qHTS assay to test for compound auto fluorescence at 535 nm (green) in HEK293 cells (AID 720680). The note with it: green autofluorescence 485/535 nm; series mostly up to 91.3 µM. An excerpt: U.S. Tox21 Program National Center for Advancing Translational Sciences [NCATS] NIH Chemical Genomics Center [NCGC] U.S. Environmental Protection Agency [EPA] National Institutes of Environmental Health Sciences [NIEHS] National Toxicology Program [NTP] U.S. Food and Drug Administration [FDA] Tox21 Assay Overview: Compound auto fluorescence often interferes with screening of the compound library against various biological targets and signaling pathways. Some of these compounds may have fluorophoric properties. Such properties may interfere with the assay outputs resulting in false positives and/or negatives. To decrease such complications and ensure the compound activities are relevant in terms of biological response, the Tox21 10K compound library was screened for auto fluorescence. From the fluorophores used as reporter signals in our screening assays, the auto fluorescence equivalencies of compounds against three fluorophores have been evaluated: Triamterene, Fluorescein and Rose Bengal sodium for blue, green and red fluorescence, respectively. The fluorescence intensities were measured using Excitation/Emission wavelengths at 405/460nm, 485/535nm and 540/590nm for blue, green and red labels, respectively. This assay includes the green fluorescence data.
Tox21 Assay Protocol Summary: 2,000 HEK293 cells in 5 uL of culture medium containing 10% dialyzed FBS per well were dispensed into black wall/clear bottom 1536-well plates using a Multidrop Combi Dispenser (Thermo Scientific). The assay plates were incubated for 4-5 hr at 37C to allow cell attachment to the well bottom, followed by the transfer of 23 nL compound or DMSO vehicle by a pintool work station (Kalypsys, San Diego, CA). After the assay plates were incubated overnight at 37C and 5% CO2, fluorescence intensities in the assay plates were measured by an Envision (PerkinElmer, Shelton, CT) plate reader using three labels for measuring blue, green and red fluorescence at […] 460, 535 and 590nm respectively.
With `O=C1OC2(c3ccc(O)cc3Oc3cc(O)ccc32)c2ccccc21`, the Potency is 3.16 µM [fluorescent] (active) and 2.82 µM [fluorescent] (active) and 3.98 µM [fluorescent] (active). As to `N[C@@H]1CONC1=O`, the Potency entry was “inactive”.

For `O=C(Oc1ccccc1)c1ccccc1O`, the Potency result is “inactive”. Same read-out and setting: then `Cc1cccc(O)c1C`, with “inactive”; and `CCCCCCCCCCCCc1ccccc1O`, with “inactive”. As for `C=C(C)C(=O)O`, the Potency entry is “inactive”.

Consider `CCCNC(C)C(=O)Nc1ccccc1C` (stereo not given), for which the Potency entry is “inactive”. With `CCN(CC)c1ccc2c(C)cc(=O)oc2c1`, the Potency result was “inactive”.

For the molecule `CC(C(O)c1ccc(O)cc1)N1CCC(Cc2ccccc2)CC1` (stereo not given), the Potency entry was “inactive”. The same measure, in the same setting: then `COc1ccc(CCN2CCC(Nc3nc4ccccc4n3Cc3ccc(F)cc3)CC2)cc1`, with “inactive”. In the case of `O=C1NCC2(CCN(CCc3ccccc3)CC2)O1`, the Potency entry was “inactive”. Regarding `CCCCCCC(O)CCCCCCCCCCC(=O)O` (stereo not given), the Potency result was “inactive”. `O=C(O)CP(=O)(O)O`: the Potency result is “inactive”. Still for that read-out and setting: in the case of `Oc1c(Cl)cc(Cl)cc1Sc1cc(Cl)cc(Cl)c1O` it was “inactive”. As for `Nc1ccc(O)cc1`, the Potency entry was “inactive”. As for `c1cc(C(c2ccc(OCC3CO3)cc2)C(c2ccc(OCC3CO3)cc2)c2ccc(OCC3CO3)cc2)ccc1OCC1CO1` (stereo not given), the Potency entry is “inactive”. On the same count and under the same terms, in the case of `[Cl][In]([Cl])[Cl]` it was “inactive”; in that of `Clc1ccc2c(c1)C(N1CCNCC1)=Nc1ccccc1O2`, “inactive”; in that of `Cc1cc(C(C)(C)C)c(O)c(C(C)(C)C)c1`, “inactive”.

Take `CO[Si](OC)(OC)c1ccccc1`: the Potency result was “inactive”. On to `CC(C)(C)c1ccc(O)c(C(C)(C)C)c1`, for which the Potency result is “inactive”. As to `Cc1ccnc2c1NC(=O)c1cccnc1N2C1CC1`, the Potency result is “inactive”. On the same count and under the same terms, in the case of `NC(Cc1ccc(Cl)cc1)C(=O)O` (stereo not given) it was “inactive”. On the same count and under the same terms, then `CCCCCCCCCCCC[N+](C)(C)C`, with “inactive”; and `Oc1ccc(Cl)cc1Cc1cc(Cl)ccc1O`, with “inactive”; and `CCN(CC)C(=S)SSC(=S)N(CC)CC`, with “inactive”. Same read-out and setting: then `O=C(O)c1cc(Cl)cc(Cl)c1`, with “inactive”; and `Cc1occc(=O)c1OC(=O)C(C)C`, with “inactive”. Consider `BrC1CCC(Br)C(Br)CCC(Br)C(Br)CCC1Br` (stereo not given), for which the Potency entry is “inactive”.

`COc1ccc(Cc2cnc(N)nc2N)cc1OC`: the Potency result was “inactive”. Turning to `O=C(O)CCc1ccccc1`, the Potency entry is “inactive”. On the same count and under the same terms, in the case of `OCCOCCN1CCN(C(c2ccccc2)c2ccc(Cl)cc2)CC1` (stereo not given) it was “inactive”; in that of `Nc1ccc2cc3ccccc3cc2c1`, “inactive”; in that of `CC1COC(=O)O1` (stereo not given), “inactive”. The same measure, in the same setting: in the case of `CCN(CC)C(=O)Nc1ccc(OCC(O)CNC(C)(C)C)c(C(C)=O)c1` (stereo not given) it was “inactive”.

On to `CCCCOCCOC(=O)c1ccccc1C(=O)OCCOCCCC`, for which the Potency entry was “inactive”. As to `COc1nc(C)nc(Cl)c1NC1=NCCN1`, the fluorescence, % of fluorescein was -0.014% [at 18.6 µM]. Turning to `Cc1cccc([N+](=O)[O-])c1C(=O)O`, the Potency result was “inactive”. With `CCC(C)(C)C(=O)O[C@H]1C[C@@H](C)C=C2C=C[C@H](C)[C@H](CC[C@@H]3C[C@@H](O)CC(=O)O3)[C@H]21`, the Potency entry is “inactive”. As for `CC[C@H]1CN2CCc3cc(OC)c(OC)cc3[C@@H]2C[C@@H]1C[C@H]1NCCc2cc(OC)c(OC)cc21`, the Potency result is “inactive”.
